Rows were chosen to be rich in hits. Some 2.4% of all compounds tested hit in one or more screens of this group.
D2 ag-1: activates the human D2 dopamine receptor; P14416; DiscoveRx PathHunter D2 beta-arrestin, luminescence, 90 min; 100% = 57 uM dopamine signal; activation, % (test concentration not listed); 0.084% of 360,000 active; AID 624465; in the data active means activation above about 40%; inconclusive means between about 15% and that limit
Target sequence (P14416 whole entry, looked up): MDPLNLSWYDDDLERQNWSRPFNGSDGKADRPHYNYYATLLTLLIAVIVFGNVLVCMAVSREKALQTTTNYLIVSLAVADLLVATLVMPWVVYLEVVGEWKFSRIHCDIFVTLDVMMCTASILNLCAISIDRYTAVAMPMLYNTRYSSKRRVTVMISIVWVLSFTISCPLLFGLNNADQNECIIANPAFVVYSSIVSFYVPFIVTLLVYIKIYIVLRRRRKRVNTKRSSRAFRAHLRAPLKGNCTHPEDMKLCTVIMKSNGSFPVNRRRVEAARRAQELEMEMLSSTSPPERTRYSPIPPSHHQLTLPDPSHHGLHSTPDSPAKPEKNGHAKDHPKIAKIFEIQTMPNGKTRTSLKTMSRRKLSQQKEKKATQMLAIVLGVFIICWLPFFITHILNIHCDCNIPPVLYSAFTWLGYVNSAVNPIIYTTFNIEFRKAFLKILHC
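DiscoveRx PathHunter D2 beta-arrestin cells (2,100/well) attached overnight, then compound-stimulated 90 min at 37 C in HBSS/10 mM HEPES/0.1% Tween-20 buffer; beta-galactosidase complementation read by luminescence after 1 h at ambient temperature. Dopamine 57 uM final (EC100) as control.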
D2 PAM-1: potentiates the human D2 dopamine receptor allosterically | P14416 | 0.23% of 360,000 active | DiscoveRx D2 beta-arrestin cells, luminescence, 90 min; 100% = 57 uM dopamine signal | potentiation, % (test concentration not listed); in the data active means potentiation above about 50%; inconclusive means mostly about 30% to 49%
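D2 cells co-treated with compound plus 50 nM dopamine (EC20) for 90 min at 37 deg C to detect potentiation. Beta-arrestin recruitment was read as enzyme-fragment luminescence after 1 h at ambient temperature. Full response was set by 57 uM dopamine.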
D2 antagonist: antagonizes the human D2 dopamine receptor; P14416; HEK293 TREx D2 cells, calcium flux, dopamine EC80; inhibition, % at 10 µM; 2% of 340,000 active; AID 485344; in the data active means inhibition above about 30%; inactive means below that, where a call was filed; further: 0% is about no effect
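Dopamine at EC80 is the agonist stimulus; test compounds precede it by 180 s. Calcium flux read kinetically in a force-coupled, inducible HEK293 T-REx D2 cell line.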
D2 PAM-2: D2 dopamine receptor (human) potentiation; P14416; 0.34% of 340,000 active; HEK293 T-REx D2, calcium flux, EC20 dopamine potentiation; potentiation, % at 10 µM; AID 485347;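 active means potentiation over 3 SD above the plate norm, cut at about 30% in these data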; further: 0% is about no effect
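Cells plated with tetracycline inducer and held overnight at 30 C; calcium dye loaded 30–90 min at room temperature; baseline taken, compound added and read 180 s; EC20 dopamine then added and read 180 s.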
D2 ag-2: activates the human D2 dopamine receptor; P14416; HEK293 T-REx D2 cells, calcium flux agonist mode; activation, % at 2 µM; 0.53% of 340,000 active;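 active means activation over 3 SD above normal in the single-dose calcium agonist read, cut at about 30% in these data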; further: 0% is about no effect
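Calcium-flux readout, 1 cycle/sec over 180 s following compound pin transfer, in inducible HEK293 Trex D2 cells (force-coupled); dopamine controls included. Positive calcium responses during this window marked compounds as potential agonists.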
D3 ag: activates human D3 dopamine receptor beta-arrestin recruitment; shares compounds with D2 ag-2; DiscoveRx D3 beta-arrestin cells, luminescence, 90 min; Potency, µM (series often up to 76.9 µM), for the others: at the highest dose activation, hits mostly activators; 4% of 2,300 active; AID 720506;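 further: potency means the concentration at half of the fitted maximal effect; 100% = dopamine control response; nearly all actives have a fitted effect of over 70% in size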
D2 ag-3: counter-screen for D3 agonists: human D2 dopamine receptor agonism. Potency, µM (titrated, usually from 76.9 µM), for the others: at the highest dose activation, most hits filed as activators. shares compounds with D2 ag-2. 5.9% of 2,300 active. DiscoveRx PathHunter D2 beta-arrestin, luminescence, 90 min; response scale: percent relative to full dopamine signal; further: potency means the concentration at half of the fitted maximal effect; % of control where 0% means no effect; nearly all actives have a fitted effect of over 70% in size
Numbers without * were called inactive; ? = inconclusive; . = not tested or not shown. Unless noted, the call rests on the fitted dose curve; in most records, active means well fitted activation curve with a large enough effect; inconclusive means small, poorly fitted or top-dose-only effect; inactive means flat fitted curve, though single readings scatter.

SMILES	D2 ag-1	D2 PAM-1	D2 antagonist	D2 PAM-2	D2 ag-2	D3 ag	D2 ag-3
CCOC(=O)c1c(S(=O)(=O)NCC(=O)Nc2ccc(C)c(Cl)c2)c(C)n(C)c1C	.	.	.	-4	0	.	.
O=C(c1ccco1)N1CCN(Cc2nc(-c3cccs3)no2)CC1	8	15	-3	-11	4	6%	13%
Cc1ccc2c(c1)C(O)(CC(=O)/C=C/C=C/c1ccccc1)C(=O)N2 (configuration not stated)	-1	-5	45*	-11	48*	-10%	-6%
CCOc1cc(CNCCc2ccc(S(N)(=O)=O)cc2)ccc1OCc1ccc(Cl)cc1	4	12	65*	-2	2	?	?
Cc1ccc(NC(=O)CCN2C(=O)c3ccccc3C2=O)c(C)c1	-2	-9	.	.	.	.	.
CCOC(=O)c1c(CN2CCCCC2)oc2ccc(O)cc12	-4	-20	-1	-7	3	.	.
COc1ccccc1NC(=S)N1CCN(c2ccccn2)CC1	1	-9	.	.	.	-2%	6%
Cc1[nH]nc2c1C1(CCN(Cc3ccccc3)CC1)C(C#N)=C(N)O2	6	-7	.	.	.	-1%	-7%
C[C@@H]1NS(=O)(=O)[C@H]2C[C@@H]3C=C[C@]2(O3)[C@H]1OC(=O)Nc1ccc(C(F)(F)F)cc1[N+](=O)[O-]	-4	-1	-6	2	1	9%	2%
CCOc1ccc(S(=O)(=O)Nc2cccc(C(=O)N3CCN(c4cccc(OC)c4)CC3)c2)cc1	?	-20	.	.	.	?	25%
COc1ccc(CN2CCN(c3ccccn3)CC2)c(OC)c1	?	3	83*	-22	84*	22%	?
CC(=O)Cn1c(CN2CCCCC2)nc2ccccc2c1=O	-4	-4	4	-29	1	.	.
CC(C)(C)C(=O)Nc1ccc(F)cc1[N+](=O)[O-]	-3	-13	7	-2	32*	?	1%
Cc1cccc(N2C(=O)c3cccc4c(N(C)CCO)ccc(c34)C2=O)c1	-10	-7	7	1	0	-5%	3%
O=C(Nc1ccccn1)c1ccc(Cl)c(S(=O)(=O)N2CCOCC2)c1	0	4	4	9	0	.	.
COC(=O)c1ccc(OCC(O)CN2CCN(C(=O)c3ccco3)CC2)c(OC)c1 (configuration not stated)	13	14	26	-31	64*	-8%	?
O=C(CN1CCN(c2ncccn2)CC1)Nc1ccccc1-n1cccc1	5	-12	-21	-12	38*	1%	16%
Cc1cccc(N(CC(O)Cn2c3ccccc3c3ccccc32)S(=O)(=O)c2ccc(F)cc2)c1 (configuration not stated)	.	.	.	-3	1	.	.
CC(OC(=O)c1ccc(-n2cnnn2)cc1)C(=O)Nc1ccccc1F (configuration not stated)	0	-5	.	.	.	.	.
Cc1ccc(NC(=O)CN2C(=O)NC(C)(c3ccc(Cl)cc3)C2=O)cc1 (configuration not stated)	-3	-6	-7	1	3	.	.
O=C1/C(=C\c2cccc(O)c2O)SC(=S)N1Cc1ccccc1	3	-5	.	14	.	.	.
Cn1ccc2cc(S(=O)(=O)N3CCN(C(=O)Nc4cccc(F)c4)CC3)ccc21	.	.	.	-8	1	.	.
CC(C)OC(=O)C(CC(=O)O)NCc1ccccc1 (configuration not stated)	-1	-2	68*	4	-1	-8%	-4%
CC1CCN(c2ccc(C(=O)NCc3ccco3)cc2[N+](=O)[O-])CC1	-1	-14	6	2	0	-10%	-11%
COc1ccc(C(=O)NCC(=O)N/N=C/c2cn[nH]c2-c2ccccc2)cc1	10	-3	19	.	11	-1%	7%
SMILES	D2 ag-1	D2 PAM-1	D2 antagonist	D2 PAM-2	D2 ag-2	D3 ag	D2 ag-3
CC(Sc1nnnn1-c1ccc(O)cc1)c1nc2ccccc2c(=O)[nH]1 (configuration not stated)	2	1	7	2	1	.	.
CC[N+](C)(C)CC/C=C1/c2ccccc2Sc2ccc(Cl)cc21	-5	-19	15	-15	-2	.	.
O=C(c1ccco1)N1CCN(CCCCOc2cccc3ccccc23)CC1	?	3	84*	-26	76*	?	?
Oc1ccc(CCNc2c3ccccc3nc3ccccc23)cc1O	130*	8	91*	-20	91*	11µM*	5µM*
CCn1c(C(=O)N2CCCC(C(=O)N3CCN(c4ccccc4)CC3)C2)cc2sccc21 (configuration not stated)	.	.	.	-3	0	.	.
C=CCC(C(=O)Oc1c(C(C)(C)C)cc(C)cc1C(C)(C)C)c1ccccc1 (configuration not stated)	-2	-2	-11	1	0	-7%	-4%
COC(=O)c1c(-c2ccccc2OC)sc2ccccc12	-1	-5	-8	-3	0	-5%	-2%
Cc1cc(C)cc(OC(=O)c2snnc2C)c1	.	.	.	9	-1	.	.
Cn1c(=O)c(Oc2ccc(F)cc2)c(O)c2ccccc21	9	11	3	-16	50*	3%	-2%
CCOC(=O)N1CCN(Cc2ccc(OCC(O)CN3CCCCC3)cc2)CC1 (configuration not stated)	?	23	51*	-12	63*	9%	?
COc1ccc(NS(=O)(=O)c2cccc(C(=O)N3CCC3)c2)cc1	-4	-7	-33	-5	16	4%	-5%
O=C(CSc1ncnc2scc(-c3ccccc3)c12)N1CCN(Cc2ccc3c(c2)OCO3)CC1	?	15	70*	-23	74*	10%	?
CC(CCCCCCCCC(=O)O)N(CCO)C(=O)OC(C)(C)C (configuration not stated)	-4	-6	-2	7	0	-2%	-3%
Cc1ccc(OCCCCN(C)Cc2ccccc2)c(Br)c1	-1	-42	1	-25	-1	.	.
O=C(NCc1cccnc1)Nc1cccc(C(F)(F)F)c1	-1	-15	-10	-12	0	.	.
COc1cc(Cl)c(C)cc1NC(=O)c1ccccc1NC(=O)CN1CCOCC1	-4	4	1	1	1	.	.

Source: PubChem BioAssay (National Center for Advancing Translational Sciences (NCATS))
